Results reported in PubChem BioAssay (NCI).
The panel holds about 83,000 compounds, 20% with a hit somewhere; the sample as a whole holds those more often.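 48-hour exposure, single concentration, 96-well plates; percent growth endpoint where 0 means no net growth. Active: below 10.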 Values without a mark were called inactive. Active and inactive are the calls of the source.

Experiments:
Assay in all cases: NCI-60 one-dose screen, 48 h (100 = growth as untreated, 0 = no growth, -100 = all killed)
Conditions in all cases: 10 µM unless noted
HCT-15 colon = tested on: HCT-15 colon
HT29 colon = tested on: HT29 colon
SNB-75 CNS = tested on: SNB-75 CNS
SNB-19 CNS = tested on: SNB-19 CNS
U251 CNS = tested on: U251 CNS
PC-3 prostate = tested on: PC-3 prostate
SK-MEL-5 melanoma = tested on: SK-MEL-5 melanoma
UACC-62 melanoma = tested on: UACC-62 melanoma
LOX IMVI melanoma = tested on: LOX IMVI melanoma
SK-MEL-28 melanoma = tested on: SK-MEL-28 melanoma

SMILES | growth (HCT-15 colon) | growth (HT29 colon) | growth (SNB-75 CNS) | growth (SNB-19 CNS) | growth (U251 CNS) | growth (PC-3 prostate) | growth (SK-MEL-5 melanoma) | growth (UACC-62 melanoma) | growth (LOX IMVI melanoma) | growth (SK-MEL-28 melanoma)
CNC(=O)c1cc(Oc2ccc(NC(=O)Nc3ccc(Cl)c(C(F)(F)F)c3)c(F)c2)ccn1 | -18.1% (active) | -35.2% (active) | -68.8% (active) | 3.52% (active) | -44.4% (active) | 3.89% (active) | -95.9% (active) | -41.9% (active) | -89% (active) | -53.7% (active)
C[C@@H](C[C@H](CCO)c1cc(C(F)(F)F)cc(C(F)(F)F)c1)c1ccc2ccccc2c1 | 76.7% | 71.2% | 88.5% | 107% | 91.5% | 83% | 105% | 90.4% | 87.3% | 86.7%
Nc1nc(N)c2cc(CNc3ccc(C(=O)NC(CC(=O)O)C(=O)O)cc3)ccc2n1 (stereo not given) | 36.9% | 19.8% | 52.8% | 43.4% | 38.1% | 31.2% | 21.8% | 3.72% (active) | 15.2% | 54.3%
COCCOc1cnc2ccn([C@H](C)c3nnc4c(F)cc(-c5cnn(C)c5)cn34)c(=O)c2c1 | 95.5% | 104% | 93.2% | 73.9% | 92.2% | 78.7% | 47.5% | 20.7% | 61.5% | 44%
COc1ccc(C2CC(=O)c3c(O)c(OC)c(OC)c(OC)c3O2)cc1O (stereo not given) | 9.19% (active) | 101% | 39.9% | 36.9% | 25.7% | 31.2% | 18.9% | 35.2% | 40.9% | 52.9%
C=CC[n+]1c(/C=C/C=C2\N(C)c3ccccc3C2(C)C)sc2ccc(OC)cc21 | 12.8% | 9.18% (active) | 20% | 28.2% | 15.9% | 17.6% | -90.7% (active) | 19.5% | 15.9% | 37.5%
Nc1c(C(=O)c2ccccc2)sc2nc(-c3cccs3)ccc12 | 24.7% | 5.02% (active) | 32.4% | 36.1% | 17.6% | 23% | 17.5% | 11.8% | 44.8% | 72.6%
COc1cccc(NC(=O)Nc2ccc(Nc3ncnc4sc5c(c34)CCN(C(=O)CCl)C5)cc2)c1 | 118% | 90.2% | 86.4% | 102% | 95.5% | 90.7% | 106% | 94.8% | 94.1% | 117%
COc1ccc(CCCc2c3[n+](cc4c(OC)c(OC)ccc24)CCc2cc4c(cc2-3)OCO4)cc1 | 102% | 47.2% | 88.3% | 60.4% | 40.8% | 58.2% | 39% | 49.7% | 57.8% | 63.1%
Nc1c2c(c(O)c3c1=C(CO)C=N3)=NCCS2=O (stereo not given) | 4.65% (active) | -27.4% (active) | -45.3% (active) | -93.6% (active) | -89.8% (active) | 8% (active) | -100% (active) | -56.4% (active) | -93.4% (active) | -17.4% (active)
COC(=O)[C@@H](C)CNS(=O)(=O)N(c1cc(C(F)(F)F)cc(C(F)(F)F)c1)C1CCN(Cc2ccc(F)cc2)CC1 | 27.9% | 19.5% | 65.4% | 67.7% | 52.3% | 45.4% | 29.9% | 69.1% | 48.2% | 82.9%
CNC(=O)c1cc(Oc2cccc3nc(Nc4ccc(Cl)c(F)c4)ccc23)ccn1 | 59.3% | 82.5% | -11.7% (active) | 30.3% | 53.3% | 66.1% | 44.8% | 52.3% | 59.6% | 48.8%
COc1cc2ncnc(Nc3ccc(O)cc3)c2cc1OC | 95.8% | 68.2% | 64% | 77.7% | 83.6% | 91% | 98.2% | 76.7% | 92.2% | 97%
CC(=O)O[C@]1(C)C[C@H](O)[C@]2(O)C=CO[C@H](O[C@@H]3O[C@H](CO)[C@@H](O)[C@H](O)[C@H]3O)[C@@H]21 | 99.1% | 103% | 83.3% | 99.6% | 99.8% | 103% | 103% | 100% | 105% | 112%
O=C(Nc1cccc([N+](=O)[O-])c1)c1ccc(Cl)c(Cl)c1 | 93.2% | 78.3% | -2.87% (active) | 53.5% | 62.4% | 60.7% | 89.4% | 74.4% | 63.6% | 53.5%
Cn1cc(-c2cnn3c(N)c(Br)c([C@@H]4CCCNC4)nc23)cn1 | 60.6% | 23% | 20.5% | 52.1% | 61% | 42.8% | 28.6% | 63.7% | 22% | 72.5%
C=CC(=O)Nc1cccc(Nc2nc(Nc3ccc(N4CCN(C(C)=O)CC4)cc3OC)ncc2C(F)(F)F)c1 | 5% (active) | -7.05% (active) | 16.1% | 39.6% | 30.1% | 27.6% | 6.86% (active) | 11.1% | 6.36% (active) | 50.6%
O=C(COc1cccc(/C=C2\Cc3ccc(Cl)cc3C2=O)c1)Nc1nccs1 | 91.9% | 102% | 76.6% | 85.9% | 96.7% | 88% | 93.1% | 84.2% | 78% | 124%
O=C(Cn1ccc2ccccc21)Nc1ccc(-c2nc3ccccc3s2)cc1 | 110% | 115% | 93.8% | 98.6% | 97.6% | 98% | 98.6% | 95% | 91.3% | 114%
COc1cc2nccc(Oc3ccc(NC(=O)C4(C(=O)Nc5ccc(F)cc5)CC4)cc3)c2cc1OC | 5.75% (active) | -19.1% (active) | -18.9% (active) | 29.9% | 25.1% | 20.8% | 3.39% (active) | -12.2% (active) | -71.2% (active) | 1.37% (active)
Cc1cnc(NC(=O)Nc2cc(Br)c(C)cc2OC[C@@H]2CNCCO2)cn1 | 6.54% (active) | -6.22% (active) | 26.5% | 39.7% | 11.7% | 39.7% | -92.2% (active) | 12.2% | -78% (active) | -88.7% (active)
COC(=O)[C@]12CC[C@@H](C)[C@H](C)[C@@H]1C1=CC[C@@H]3[C@@]4(C)C(C=O)=C[C@@](C)(COS(C)(=O)=O)C4=CC[C@@]3(C)[C@]1(C)CC2 | -80.5% (active) | -63.2% (active) | -25.1% (active) | -5.33% (active) | -93.6% (active) | -19.9% (active) | -98.2% (active) | -73.4% (active) | -98.7% (active) | -72.3% (active)
Cn1cc(-c2ncnc3ccc(-c4cnc(Cl)c(NS(C)(=O)=O)c4)cc23)c2ccccc21 | 13.2% | 11.7% | -14.9% (active) | 27.7% | 24.4% | 20.1% | -14.6% (active) | -18.8% (active) | 9.88% (active) | 0.439% (active)
C[C@@]1(C(=O)Nc2ccc(F)nc2)CCCN1c1nc(Nc2cc(C3CC3)[nH]n2)c2cccn2n1 | 26.5% | -31.8% (active) | -53.2% (active) | 55.2% | 32.3% | 30.8% | 48.1% | 17.5% | -35.5% (active) | 43.6%
CCCCCC(=O)OCc1ccc(Cl)c(Cl)c1 | 109% | 109% | 96.5% | 105% | 98.2% | 96.3% | 108% | 106% | 96% | 111%
N#CCNC(=O)c1ccc(-c2ccnc(Nc3ccc(N4CCOCC4)cc3)n2)cc1 | 20.7% | 24.2% | -4.36% (active) | 50.8% | 19.3% | 30.8% | 25.1% | 34% | 4.92% (active) | 36.7%
